GPR151 activ: human GPR151 activation | Q8TDV0 | activation, % at 11.2 µM | 1% of 650,000 active | PathHunter beta-arrestin GPR151 cells, luminescence; in the data active = activation above about 4.9%;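 note: 0% = median of compound wells and 100% = cells with positive control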
FBW7 act: activators of human E3 ligase FBW7. normalized activity (activation), % at 26.1 µM. AlphaScreen FBW7–phospho-cyclin E peptide binding, activator screen. 0.13% of 650,000 active. Q969H0; in the data active = normalized activity above about 1.9%;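 note: purified mutant Fbw7 with reduced substrate affinity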
TEAD-YAP inh: TEAD-YAP interaction inhibition. HEK-TIYL cells, TEAD-Gal4/YAP UAS-luciferase luminescence. inhibition, % at 9.12 µM. 1.4% of 640,000 active. AID 1259422; in the data active = inhibition above about 32%;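 note: 0% = median of test compound wells and 100% = reference inhibitor wells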
MITF inh: blocks human microphthalmia-associated transcription factor; O75030; AlphaScreen MITF homodimerization, bead proximity signal; inhibition, % at 2.6 µM; 0.91% of 650,000 active; AID 1259374; in the data active = inhibition above about 50%;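 note: 0% = vehicle wells with protein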
Target sequence (O75030 whole entry, looked up): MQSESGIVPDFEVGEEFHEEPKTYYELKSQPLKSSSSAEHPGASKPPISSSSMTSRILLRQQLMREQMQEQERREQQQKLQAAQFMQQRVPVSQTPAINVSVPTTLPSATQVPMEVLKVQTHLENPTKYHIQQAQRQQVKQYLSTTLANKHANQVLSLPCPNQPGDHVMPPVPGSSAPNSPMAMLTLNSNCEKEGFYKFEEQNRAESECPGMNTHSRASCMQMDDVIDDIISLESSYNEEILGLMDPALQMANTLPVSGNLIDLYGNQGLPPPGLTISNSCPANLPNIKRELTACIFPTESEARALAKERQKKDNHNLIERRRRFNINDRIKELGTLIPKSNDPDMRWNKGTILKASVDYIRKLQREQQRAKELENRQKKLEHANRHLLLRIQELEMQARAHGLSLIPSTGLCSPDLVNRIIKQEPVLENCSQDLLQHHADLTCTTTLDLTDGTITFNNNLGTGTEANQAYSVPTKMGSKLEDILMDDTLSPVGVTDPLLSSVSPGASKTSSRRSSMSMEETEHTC
Numbers without * were called inactive; x = not tested or not shown. Sampled rows, rich in hits. Any-hit rate of the full collection: about 3.4%.

SMILES	GPR151 activ	FBW7 act	TEAD-YAP inh	MITF inh
NC(=O)c1ccccc1N/C=C1/CCCCC1=O	0	0	-4	16
CSCCOC(=O)c1[nH]c2c(c1C)C(=O)CC(c1ccccc1)C2 (centres undefined)	2	0	45*	-2
O=C(Cc1ccc(N2CCC(NCCn3ccnc3)CC2)cc1)NCc1ccccc1	1	0	47*	5
O=C(N1CCOCC1)N1CCc2nc(-c3ccccc3)nc(N3CCCCCC3)c2C1	0	0	-1	1
O=C1N/C(=N\N=C/c2ccc3c(c2)OCO3)S/C1=C/c1ccc(O)cc1	0	1	49*	-5
NC(=O)c1ccccc1Nc1ccnc(Nc2ccc(N3CCOCC3)cc2F)c1	0	0	38*	-7
Cc1cccc(-n2c(SCC(=O)Nc3nccs3)nnc2-c2cccnc2)c1C	-1	0	-1	-24
COc1ccc(-n2ncc3c(Nc4cccc(F)c4)ncnc32)cc1	4	0	39*	1
COCCCNC(=O)/C(C#N)=C/c1cc(C)n(-c2ccccc2)c1C	1	0	40*	10
c1ccc(-n2cnc3c(NC4CC4)nc(Nc4ccc(N5CCOCC5)cc4)nc32)cc1	1	0	33*	7
CSc1ccc2nc(N3CCN(C(=O)c4c(C)cnn4C)CC3)sc2c1	0	0	44*	-22
COc1cc(OC)cc(C(=O)N/N=C(\C)CC(=O)Nc2ccccn2)c1	0	0	56*	-2
O=C(OCC(=O)N1CCN(C(=O)c2ccco2)CC1)c1cc(O)c(O)c(O)c1	-2	0	-8	81*
COc1cccc(C2CC(=O)C=C(NCc3ccccc3OC)C2)c1 (centres undefined)	0	1	52*	12
CCOc1cc(C(NC(=O)C(C)C)c2cc([N+](=O)[O-])c3cccnc3c2O)ccc1O (centres undefined)	1	-1	9	35
CC(=O)Nc1ccc(Oc2nnc(C)c3ccccc23)cc1	-1	0	65*	-21
NC(=O)c1c(Cl)nsc1Cl	-2	0	65*	8
COc1ccccc1-c1nnc(SCc2nc3ccccc3[nH]2)n1C	0	0	7	7
COc1ccc(N2CCN(Cc3cc(OC)c(O)c([N+](=O)[O-])c3)CC2)cc1	0	0	-9	72*
COC(=O)c1ccc([C@@H]2Nc3ccc(C(=O)O)cc3[C@@H]3C=CC[C@@H]32)cc1	0	-1	12	73*
CC(=O)c1ccc(N2CCN(Cc3ccc(C)s3)CC2)cc1	1	0	-1	36
Cc1cc(Cl)ccc1NC(=S)NCCc1c[nH]c2ccccc12	2	0	3	6
O=C(CCOc1ccccc1)OCC(=O)c1cc2ccccc2o1	2	0	-8	6
CCOC(=O)CSC1=C(C#N)C(c2ccc(F)cc2)CC(=O)N1 (centres undefined)	-2	0	42*	15
Fc1ccccc1C1CCN(Cc2nnnn2C2CCCC2)CC1	0	0	5	33
SMILES	GPR151 activ	FBW7 act	TEAD-YAP inh	MITF inh
CCCNC(=O)c1cccc(N2CCOCC2)c1	0	0	-5	-1
CCNc1nc(NCC)nc(N/N=C/c2ccc(OC)c(OCc3ccccc3)c2)n1	-2	0	10	1
CNC(=O)c1cc(F)c(F)cc1Nc1cc(Nc2ccc(N3CCOCC3)cc2OC)ncc1C(F)(F)F	0	0	6	-1
FC(F)(F)c1cc(Nc2nccc(-c3cncc(N4CCOCC4)c3)n2)ccc1Cl	-1	0	-12	-1
Nc1ccc(N2CCCCC2)cc1N1CCCCC1	0	-1	72*	39
CCOc1ccccc1N1CCN(C(=O)c2cc(-c3cccc(C)c3)nc3ccccc23)CC1	0	0	42*	22
CC(C)n1cnc2c(NCCc3ccc(O)cc3)nc(-c3ccc(C(=O)NC4CC4)cc3)nc21	-1	1	25	14
Cc1cc(C)cc(Oc2nc3ccccn3c(=O)c2/C=C(\C#N)C(=O)N2CCOCC2)c1	1	0	37*	13
CCOc1ccccc1N1CCN(C(=O)c2cc(Cl)ccc2[N+](=O)[O-])CC1	0	0	0	10
CC(C)C[C@@H](NC(=O)[C@H](Cc1ccccc1)NC(=O)c1cnccn1)B(O)O	2	0	62*	-8
N#C/C(=C\c1cc(Cl)cc(Cl)c1OCc1ccc(Cl)cc1Cl)c1nn(CCO)c(N)c1C#N	-1	0	5	1
CNc1nc(-c2ccc3c(c2)CCN3C(=O)C2CC2)cs1	1	0	63*	-2
CNC(=O)CSc1ncnc2ccccc12	-1	0	5	5
CC1CCN(S(=O)(=O)c2ccc(NC(=O)/C=C/c3ccc4c(c3)OCO4)cc2)CC1	0	0	44*	13
CCOc1ccc(S(=O)(=O)NC(C)(C)C)cc1	0	0	-1	-2
CCCNc1nc(N(CC)CC)nc(N2CCCC(C(=O)N(CC)CC)C2)n1 (centres undefined)	0	0	-6	15
N#Cc1ccc2c(c1)N(Cc1ccc(F)cc1)C(=O)C1CCCN21 (centres undefined)	1	0	2	3
Cc1cc(N2CCCCC2)nc(NCCNC(=O)/C=C/c2ccccc2)n1	-2	0	38*	-1
COc1cccc(N2CC(O)=C(c3nc4ccccc4[nH]3)C2=N)c1	1	0	37*	1
COc1cc(-c2cnn3ccc(Nc4ccccc4)nc23)cc(OC)c1OC	1	0	47*	18
NC(=O)c1ccccc1Nc1cc(NC(=O)Cc2ccc3ccccc3c2)ncc1C(F)(F)F	-2	0	93*	2
CC(=O)Oc1cc(N2CCOCC2)c(OC(C)=O)c2c1C(=O)c1ccccc1C2=O	-1	-1	64*	25
COc1cccc(/C=N/NC(=O)CNc2ccc(C)cc2)c1	-1	0	-9	19
COc1ccc(Nc2nc(C)cc(C)n2)c(OC)c1	0	0	3	12
O=C(N/N=C/c1ccccc1F)/C(=C/c1ccccc1O)NC(=O)c1ccccc1	-6	0	89*	3
SMILES	GPR151 activ	FBW7 act	TEAD-YAP inh	MITF inh
CCC(=O)Nc1nc2c(s1)C(=O)CC(c1ccccc1)C2 (centres undefined)	0	0	52*	-3
CCOC(=O)c1cnc(SCc2nc(N)nc(Nc3ccccc3)n2)nc1N	3	0	13	0
Oc1ccc(CCNc2nc(Nc3ncccn3)nc3c2ncn3-c2ccsc2)cc1	-1	0	56*	1
COc1ccc(NC(=O)c2cnc(N3CCN(c4ccccn4)CC3)c3ccccc23)cc1Cl	-1	0	19	-3
COc1cc(OC)cc(C(=O)N/N=C\c2ccc(OCC(N)=O)cc2)c1	0	0	56*	8
COc1cc(Nc2nc(NCc3nc4ccccc4[nH]3)c3ncn(-c4ccsc4)c3n2)cc(OC)c1OC	-1	0	18	3
CCc1ccc(C(=O)Nc2nc3ccccc3s2)cc1	-5	0	50*	-2

Compound activity as filed in PubChem.
